{"source": "the supplement of paper PMC7724964"}
{"target": "DYNLL1 1-89 Dynein_light (domain begin residue: 1, domain end residue: 89), P63167", "sequence (P63167 whole entry, the tested form may be a part)": "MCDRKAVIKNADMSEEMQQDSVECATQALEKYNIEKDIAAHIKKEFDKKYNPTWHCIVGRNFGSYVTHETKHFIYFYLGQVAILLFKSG", "test": "phage ELISA signal ratio (GST-PRM binding over GST background); higher = stronger binding of peptide-phage to the PRM", "summary_of_the_method": "(§1)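 Five rounds of selection were carried out against human peptide recognition domains fused to the C-terminus of glutathione S-transferase (GST) and expressed in 96-well plates. The M13 phage library presented randomized hexadecapeptides, cysteine-free and glycine-flanked, on the gene-8 major coat protein. For each value, the phage ELISA signal on the GST-domain fusion was divided by the signal on GST alone.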"}
{"binder": "TQTSWWWSETPMFPFM", "phage ELISA signal ratio": 3.08}
{"binder": "VDMGTQTEASLLRYSV", "phage ELISA signal ratio": 33.5}
{"binder": "TQTDESMWLWHWPEDH", "phage ELISA signal ratio": 29.4}
{"binder": "TQTEFPWEDARLPKQE", "phage ELISA signal ratio": 28.7}
{"binder": "EMWTQTTSYDFLQMQG", "phage ELISA signal ratio": 20.7}
{"binder": "SQTEPMPLWSRDAEVT", "phage ELISA signal ratio": 23.1}
{"binder": "SQTDWYDELFSQLVVT", "phage ELISA signal ratio": 27.9}
{"binder": "MSLGTQTDWQEPMWWL", "phage ELISA signal ratio": 26.8}
{"binder": "SQTEWDWLEREWKPSI", "phage ELISA signal ratio": 19.4}
{"binder": "VQTDPWVGQLGDFMFV", "phage ELISA signal ratio": 17.1}
{"binder": "TQTGESEMYFWNHMPK", "phage ELISA signal ratio": 22.7}
{"binder": "TQTEFYASDWWMMENV", "phage ELISA signal ratio": 15.6}
{"binder": "SQTDPTYWFPWEDKWN", "phage ELISA signal ratio": 28.8}
{"binder": "KDFGTQVDFDILHEEE", "phage ELISA signal ratio": 27.5}
{"binder": "SPTEWVWNWGENAQML", "phage ELISA signal ratio": 24.1}
{"binder": "ISVGTQTDWTEPPQMG", "phage ELISA signal ratio": 29.1}
{"binder": "GTQTDDTMVYFPREQR", "phage ELISA signal ratio": 22.8}
{"binder": "TQTLAWDWYYEFPEMI", "phage ELISA signal ratio": 24.5}
{"binder": "VQTDWYGVDGFWVPVL", "phage ELISA signal ratio": 18.1}
{"binder": "TQTPVWGMDGWMWVTV", "phage ELISA signal ratio": 19.5}
{"binder": "MATQTDWNWGFLQEME", "phage ELISA signal ratio": 29.1}
{"binder": "TQTGMWDETDSREHWD", "phage ELISA signal ratio": 11.5}
{"binder": "TQTPYDWLYPAATYLT", "phage ELISA signal ratio": 28}
{"binder": "TQTEYWVIDMPDWMTI", "phage ELISA signal ratio": 21.2}
{"binder": "TQTDMNFWHSPWVELV", "phage ELISA signal ratio": 24.8}
{"binder": "TQTDAWEMTMLAQQAV", "phage ELISA signal ratio": 25.2}
{"binder": "TQTEWLWNWGESAHML", "phage ELISA signal ratio": 29.8}
{"binder": "SQTPDEWDWQPGAWIT", "phage ELISA signal ratio": 19.7}
{"binder": "WTQTEDPWEYTWLDLV", "phage ELISA signal ratio": 17.8}
{"binder": "TQTEDWPQRESQPNWM", "phage ELISA signal ratio": 25.2}
{"binder": "LQTPDWMWAPNVLESM", "phage ELISA signal ratio": 6.16}
{"binder": "TQTEEYMQMLWPYQDV", "phage ELISA signal ratio": 21.3}
{"binder": "LREMGTQTGEMITDYV", "phage ELISA signal ratio": 25.8}
{"binder": "TQTDLMGDHWPQHKMT", "phage ELISA signal ratio": 24.5}
{"binder": "VQTDWMDWWMPDPFNA", "phage ELISA signal ratio": 23.6}
{"binder": "TQTEPAWGETGEMTAI", "phage ELISA signal ratio": 26}
{"binder": "VTVGTQWDGFHVDAPI", "phage ELISA signal ratio": 19.6}
{"target": "T1, DVL2 416-511 DEP (domain begin residue: 416, domain end residue: 511), O14641", "T1 chain": "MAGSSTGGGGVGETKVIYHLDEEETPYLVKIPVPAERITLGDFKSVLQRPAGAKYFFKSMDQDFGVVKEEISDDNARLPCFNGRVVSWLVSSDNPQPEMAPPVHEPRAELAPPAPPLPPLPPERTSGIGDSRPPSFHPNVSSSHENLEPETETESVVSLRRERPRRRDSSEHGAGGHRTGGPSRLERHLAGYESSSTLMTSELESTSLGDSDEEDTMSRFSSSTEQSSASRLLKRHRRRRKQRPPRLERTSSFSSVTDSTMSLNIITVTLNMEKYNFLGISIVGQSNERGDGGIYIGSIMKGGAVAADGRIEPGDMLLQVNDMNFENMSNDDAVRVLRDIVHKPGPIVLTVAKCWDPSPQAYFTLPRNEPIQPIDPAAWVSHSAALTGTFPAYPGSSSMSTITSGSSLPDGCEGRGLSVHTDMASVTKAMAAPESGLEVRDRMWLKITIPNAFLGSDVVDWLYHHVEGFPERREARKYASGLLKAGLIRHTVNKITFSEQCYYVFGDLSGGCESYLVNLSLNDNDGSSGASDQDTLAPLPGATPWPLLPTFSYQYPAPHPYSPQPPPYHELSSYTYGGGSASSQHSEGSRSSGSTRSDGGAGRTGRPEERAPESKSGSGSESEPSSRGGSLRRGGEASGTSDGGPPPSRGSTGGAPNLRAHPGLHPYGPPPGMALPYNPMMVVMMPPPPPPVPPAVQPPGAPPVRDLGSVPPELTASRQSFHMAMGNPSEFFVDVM", "test": "phage ELISA signal ratio (GST-PRM binding over GST background); higher = stronger binding of peptide-phage to the PRM", "summary_of_the_method": "as §1"}
{"binder": "YWFWNPEIMDAQYMPV", "phage ELISA signal ratio": 7.02}
{"binder": "YQPDMRMQDGKWYWII", "phage ELISA signal ratio": 20.4}
{"binder": "MWYWDPGENTAIWVEQ", "phage ELISA signal ratio": 22.1}
{"binder": "KWMIDLTDWEAYWVPS", "phage ELISA signal ratio": 26.7}
{"binder": "VFWENQHWMQDLNPEW", "phage ELISA signal ratio": 26.1}
{"binder": "PLENPTYKDGLWWWSV", "phage ELISA signal ratio": 24.4}
{"binder": "IYWDWEDGYIYEHQPE", "phage ELISA signal ratio": 18.2}
{"binder": "LWFWDVETGNAYKTQE", "phage ELISA signal ratio": 14.1}
{"binder": "AYYWSITLGDIVYMVD", "phage ELISA signal ratio": 16.1}
{"binder": "MWFWNLDEAMPIWTAM", "phage ELISA signal ratio": 13.3}
{"binder": "EMWYWDAVQGVPYKQG", "phage ELISA signal ratio": 23.9}
{"binder": "QAVPMWQDEHGYWWWN", "phage ELISA signal ratio": 33.3}
{"binder": "PETPYFSDGMWWWVKP", "phage ELISA signal ratio": 28.8}
{"target": "T2, DVL3 407-503 DEP (domain begin residue: 407, domain end residue: 503), Q92997", "T2 chain": "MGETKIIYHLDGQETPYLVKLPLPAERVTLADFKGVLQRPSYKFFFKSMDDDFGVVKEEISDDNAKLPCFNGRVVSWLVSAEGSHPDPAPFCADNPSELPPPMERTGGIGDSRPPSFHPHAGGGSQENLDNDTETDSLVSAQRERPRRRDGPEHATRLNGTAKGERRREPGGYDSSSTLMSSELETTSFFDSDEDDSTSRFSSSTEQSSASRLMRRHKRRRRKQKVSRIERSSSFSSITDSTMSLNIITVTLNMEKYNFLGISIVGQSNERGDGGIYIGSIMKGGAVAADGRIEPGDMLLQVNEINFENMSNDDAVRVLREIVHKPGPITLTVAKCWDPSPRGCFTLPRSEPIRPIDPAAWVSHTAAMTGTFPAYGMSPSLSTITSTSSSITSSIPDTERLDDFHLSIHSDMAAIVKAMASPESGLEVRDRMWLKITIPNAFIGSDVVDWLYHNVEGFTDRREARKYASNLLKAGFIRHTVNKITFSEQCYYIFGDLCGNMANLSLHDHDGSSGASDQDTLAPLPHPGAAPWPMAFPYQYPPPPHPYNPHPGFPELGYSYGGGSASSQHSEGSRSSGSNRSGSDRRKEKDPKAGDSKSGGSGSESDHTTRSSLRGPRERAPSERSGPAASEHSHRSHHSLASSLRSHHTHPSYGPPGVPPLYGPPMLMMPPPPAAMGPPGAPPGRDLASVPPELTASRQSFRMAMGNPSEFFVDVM", "test": "phage ELISA signal ratio (GST-PRM binding over GST background); higher = stronger binding of peptide-phage to the PRM", "summary_of_the_method": "as §1"}
{"binder": "MDGWFWDHAPHFTMDF", "phage ELISA signal ratio": 4.23}
{"binder": "WQMNHLEEWRAYAETL", "phage ELISA signal ratio": 24.2}
{"binder": "PDLAAWRIWIMEEEQV", "phage ELISA signal ratio": 22.4}
{"binder": "PKYQFSLSAESLQWLM", "phage ELISA signal ratio": 18.1}
{"target": "T3, DVL1 406-503 DEP (domain begin residue: 406, domain end residue: 503), O14640", "T3 chain": "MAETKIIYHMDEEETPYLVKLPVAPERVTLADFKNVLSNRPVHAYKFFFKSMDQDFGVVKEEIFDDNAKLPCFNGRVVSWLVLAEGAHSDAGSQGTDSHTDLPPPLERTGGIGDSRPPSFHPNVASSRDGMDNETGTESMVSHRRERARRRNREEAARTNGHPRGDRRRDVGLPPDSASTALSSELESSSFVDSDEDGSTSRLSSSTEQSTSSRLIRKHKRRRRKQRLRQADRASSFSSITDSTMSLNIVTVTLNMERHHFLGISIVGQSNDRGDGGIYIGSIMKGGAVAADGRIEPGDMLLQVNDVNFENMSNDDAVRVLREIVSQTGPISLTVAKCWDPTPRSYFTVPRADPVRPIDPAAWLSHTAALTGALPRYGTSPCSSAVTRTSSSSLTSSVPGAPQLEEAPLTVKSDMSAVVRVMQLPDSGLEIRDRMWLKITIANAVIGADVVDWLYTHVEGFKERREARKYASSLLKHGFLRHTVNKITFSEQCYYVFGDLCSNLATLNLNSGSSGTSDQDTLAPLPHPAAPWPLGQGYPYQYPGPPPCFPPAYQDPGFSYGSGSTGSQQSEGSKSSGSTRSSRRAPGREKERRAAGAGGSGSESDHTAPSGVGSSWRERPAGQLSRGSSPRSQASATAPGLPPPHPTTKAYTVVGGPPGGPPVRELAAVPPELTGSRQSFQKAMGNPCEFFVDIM", "test": "phage ELISA signal ratio (GST-PRM binding over GST background); higher = stronger binding of peptide-phage to the PRM", "summary_of_the_method": "as §1"}
{"binder": "VHWTLQSVTDWKWVPQ", "phage ELISA signal ratio": 31.9}
{"binder": "WEWQFWQDYMAQFPSE", "phage ELISA signal ratio": 3.48}
{"target": "T4, DYNLL2 1-89 Dynein_light (domain begin residue: 1, domain end residue: 89), Q96FJ2", "T4 chain": "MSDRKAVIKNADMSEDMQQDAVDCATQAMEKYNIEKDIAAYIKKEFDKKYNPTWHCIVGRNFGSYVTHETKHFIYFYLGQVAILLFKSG", "test": "phage ELISA signal ratio (GST-PRM binding over GST background); higher = stronger binding of peptide-phage to the PRM", "summary_of_the_method": "as §1"}
{"binder": "QQTDDWHVAETGIWLA", "phage ELISA signal ratio": 13.9}
